The nature of test [1]: ATG_TCF_b_cat_CIS: Attagene CIS-FACTORIAL HepG2 Assay for human T-Cell-Factor with beta-catenin (TCF/b-cat) (AID 2282965). The following applies: HepG2 TCF/beta-catenin cis-reporter transcription, actives raise or lower the signal. In outline: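 Measured: reporter mRNA in HepG2 transiently transfected with cis-promoter reporter units, 24 h after chemical addition. Fitting was bidirectional, DMSO as negative control.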

Test [2] is described as follows: ATG_TAL_CIS: Attagene CIS-FACTORIAL HepG2 Assay for human TAL Basal Promoter (AID 2282966).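 Note: background control endpoint measuring basal TAL promoter reporter mRNA not a specific factor.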 The following applies: HepG2 Attagene cis-factorial TAL promoter reporter; actives raise or lower the signal. In outline:
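Fluorescence of labelled reporter cDNA fragments, resolved by capillary electrophoresis, gave the readout. Human HepG2 liver cells carried transiently transfected cis-element reporter units and were treated for 24 hours; activity was fitted bidirectionally against DMSO.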

A short description of test [3]: ATG_TGFb_CIS: Attagene CIS-FACTORIAL HepG2 Assay for human Transforming Growth Factor (TGF) (AID 2282967). Conditions: HepG2 Attagene CIS TGFb reporter, mRNA transcription; actives raise or lower the signal. The method, boiled down: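 HepG2 cells transiently transfected with cis-promoter-driven multiple reporter units measure endogenous TF activity; reporter mRNA quantified at 24 h by RT-PCR, FAM labeling, HpaI digestion and capillary electrophoresis. Bidirectional fit vs DMSO.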

Test [4] can be described thus: ATG_GAL4_TRANS: Attagene TRANS-FACTORIAL HepG2 Assay for GAL4 (Internal Marker) (AID 2282976; active = hit-call score of the fitted dose curve at least 0.9, where 1 is the maximum). Conditions: HepG2 Attagene TRANS GAL4 internal marker reporter. The method, boiled down:
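First, HepG2 cells were transfected with reporter units under GAL4-UAS control. Next, they were treated with chemical for 24 h. Finally, RNA was reverse-transcribed, PCR-amplified, FAM-labelled and resolved by capillary electrophoresis, with induction scored against DMSO.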

Test [5] addresses Bile acid receptor (Homo sapiens) (UniProt Q96RI1). The test is described as follows: ATG_FXR_TRANS: Attagene TRANS-FACTORIAL HepG2 Assay for Farnesoid X Receptor (FXR) (AID 2282979; active = hit-call score of the fitted dose curve at least 0.9, where 1 is the maximum;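 note: hits raise reporter mRNA above DMSO so AC50 marks FXR activation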). Conditions: HepG2 Attagene TRANS FXR-GAL4 reporter transcription. The method, boiled down:
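Transient transfection of HepG2 with multiplexed GAL4-UAS reporter units; exogenous FXR-GAL4 chimera. Dose 24 h → TriZol RNA → oligo(dT) RT → PCR, 6-FAM primer extension, HpaI cut → CE. Gain vs DMSO.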

Test [6] deals with Oxysterols receptor LXR-alpha (Homo sapiens) (UniProt Q13133). Kind of test: ATG_LXRa_TRANS: Attagene TRANS-FACTORIAL HepG2 Assay for human Liver X Receptor alpha (LXRa) (AID 2282980; active = hit-call score of the fitted dose curve at least 0.9, where 1 is the maximum). Conditions: HepG2 Attagene TRANS reporter, LXRa transactivation. In outline: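 Transfect HepG2 with GAL4-UAS multiplex reporter constructs (TRANS format, chimeric receptor-GAL4); treat 24 h; extract RNA, reverse-transcribe, PCR-amplify, FAM-label, HpaI-digest; resolve fragments by capillary electrophoresis. Upward response vs DMSO.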

Test [7] addresses Hepatocyte nuclear factor 4-alpha (Homo sapiens) (UniProt P41235). Kind of test: ATG_HNF4a_TRANS: Attagene TRANS-FACTORIAL HepG2 Assay for human Hepatocyte Nuclear Factor 4 alpha (HNF4a) (AID 2282982; active = hit-call score of the fitted dose curve at least 0.9, where 1 is the maximum). The following applies: HepG2 HNF4a transactivation reporter, mRNA readout. In outline: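 Transfected HepG2 reporter cells are dosed for 24 h; reporter RNA is reverse-transcribed, amplified, fluorescently labelled and HpaI-digested before CE sizing. Positive-direction fit against DMSO.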

A short description of test [8]: ATG_M_06_TRANS: Attagene TRANS-FACTORIAL HepG2 Assay for M06 Transcription Factor (Internal Marker) (AID 2282983; active = hit-call score of the fitted dose curve at least 0.9, where 1 is the maximum;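 note: reporter transcript level by RT-PCR then capillary electrophoresis fluorescence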). The following applies: HepG2 Attagene TRANS M06 internal marker reporter. The method, boiled down:
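Transfect HepG2 with MRTUs → dose compounds 24 h → isolate RNA, oligo(dT) RT → PCR with reporter primers → 6-FAM primer extension → HpaI digest → CE fragment analysis. Positive direction vs DMSO.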

The target of test [9] is Transcriptional activator Myb (Homo sapiens) (UniProt P10242). The test is described as follows: ATG_Myb_CIS: Attagene CIS-FACTORIAL HepG2 Assay for human Myeloblastosis (Myb) Proto-Oncogene Transcription Factor (AID 2282986). Conditions: HepG2 Attagene CIS-FACTORIAL Myb reporter transcription; actives raise or lower the signal. The method, boiled down: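 HepG2 cells were transiently transfected with cis-regulated multiple reporter transcription units reflecting endogenous Myb activity, then exposed to compound for 24 hours. Reporter mRNA was measured by RT-PCR with capillary electrophoresis; bidirectional fitting versus DMSO baseline.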

The target in test [10] is X-box-binding protein 1 (Homo sapiens) (UniProt P17861). Kind of test: ATG_Xbp1_CIS: Attagene CIS-FACTORIAL HepG2 Assay for human X-box Binding Protein 1 (XBP1) (AID 2282972). Conditions: HepG2 XBP1 cis-element reporter, Attagene multiplex; actives raise or lower the signal. In outline: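 HepG2, transient MRTU transfection (cis-promoter driven), 24 h compound exposure. Total RNA → oligo(dT) RT → PCR → 6-FAM labeling → HpaI cut → CE. Bidirectional fit vs DMSO.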

Test [11] concerns the target Glucocorticoid receptor (Homo sapiens) (UniProt P04150). Kind of test: ATG_GR_TRANS: Attagene TRANS-FACTORIAL HepG2 Assay for human Glucocorticoid Receptor (GR) (AID 2282978; active = hit-call score of the fitted dose curve at least 0.9, where 1 is the maximum;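 note: activators score as hits since higher reporter transcript over DMSO is fitted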). The following applies: HepG2 Attagene TRANS GR reporter, mRNA transcription. In outline: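 HepG2 cells transiently transfected with multiplexed reporter units in which chimeric NR-GAL4 proteins drive GAL4-UAS reporters; 24 h compound exposure. Reporter mRNA measured by RT-PCR, 6-FAM labelling, HpaI digestion and capillary electrophoresis; gain-of-signal fitted versus DMSO.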

Test [12] is described as follows: ATG_M_32_TRANS: Attagene TRANS-FACTORIAL HepG2 Assay for M32 Transcription Factor (Internal Marker) (AID 2282984; active = hit-call score of the fitted dose curve at least 0.9, where 1 is the maximum;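 note: transcript level of a background control reporter unit measured by RT-PCR and capillary electrophoresis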). Conditions: HepG2 Attagene TRANS M32 internal marker reporter. In outline: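 Using transiently transfected HepG2 cells exposed to test chemicals for 24 h, reporter transcripts are converted to labelled cDNA fragments and quantified by capillary electrophoresis. DMSO defines the activity baseline.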

A short description of test [13]: ATG_M_19_TRANS: Attagene TRANS-FACTORIAL HepG2 Assay for M19 Transcription Factor (Internal Marker) (AID 2282974; active = hit-call score of the fitted dose curve at least 0.9, where 1 is the maximum). The following applies: HepG2 Attagene TRANS-FACTORIAL M19 internal marker reporter. In outline:
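HepG2 cells transiently transfected with multiple GAL4-UAS reporter transcription units were exposed to chemicals for 24 h. Reporter mRNA was read by RT-PCR, 6-FAM primer extension, HpaI digestion and capillary electrophoresis; gain of signal fitted relative to DMSO.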

A short description of test [14]: ATG_VDRE_CIS: Attagene CIS-FACTORIAL HepG2 Assay for human Vitamin D Receptor Element (VDRE) (AID 2282968). The following applies: HepG2 VDRE cis-reporter transcription, actives raise or lower the signal. The method, boiled down:
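In transiently transfected HepG2 liver cells, gain or loss of reporter mRNA after 24 h exposure is scored relative to DMSO, using fluorescence detection by capillary electrophoresis of RT-PCR products.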

The target in test [15] is Nuclear receptor subfamily 1 group I member 3 (Homo sapiens) (UniProt Q14994). The test is described as follows: ATG_CAR_TRANS: Attagene TRANS-FACTORIAL HepG2 Assay for human Constitutive Androstane Receptor (CAR) (AID 2282969; active = hit-call score of the fitted dose curve at least 0.9, where 1 is the maximum;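 note: activators raise reporter mRNA above DMSO so AC50 marks induction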). The following applies: HepG2 Attagene TRANS-FACTORIAL CAR reporter. The method, boiled down: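 Readout is reporter mRNA induction, quantified by fluorescent primer extension and capillary electrophoresis after RT-PCR. Cells were HepG2 transiently carrying chimeric NR-Gal4 constructs with GAL4-UAS reporters, treated for 24 h; activity scored upward from DMSO.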

Test [16] concerns the target Estrogen receptor (Homo sapiens) (UniProt P03372). Kind of test: ATG_ERa_TRANS: Attagene TRANS-FACTORIAL HepG2 Assay for human Estrogen Receptor alpha (ERa) (AID 2282970; active = hit-call score of the fitted dose curve at least 0.9, where 1 is the maximum). Conditions: HepG2 Attagene TRANS ERa GAL4 reporter, mRNA. In outline: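 Human liver HepG2, transient transfection of multiple GAL4-UAS reporter units; TRANS format (exogenous NR-Gal4 chimera). 24 h dosing. Readout: reporter mRNA, RT-PCR, 6-FAM primer extension, HpaI digest, capillary electrophoresis. Positive direction vs DMSO.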

Test [17] has as its target Nuclear receptor subfamily 4 group A member 2 (Homo sapiens) (UniProt P43354). The test is described as follows: ATG_NURR1_TRANS: Attagene TRANS-FACTORIAL HepG2 Assay for human Nuclear Receptor Related Protein 1 (NURR1) (AID 2282985; active = hit-call score of the fitted dose curve at least 0.9, where 1 is the maximum). The following applies: HepG2 Attagene TRANS reporter, mRNA readout. The method, boiled down: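 Cells: HepG2, transiently transfected. Exposure: 24 h. Detection: fluorescence of labelled RT-PCR products separated by capillary electrophoresis; upward fit versus DMSO.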

Results filed as inconclusive are left out. Calls of active or inactive are those of the source. Rule for the calls, unless noted: active = hit-call score of the fitted dose curve at least 0.9, where 1 is the maximum; inactive = score below 0.9.

Chain of Transcriptional activator Myb (Homo sapiens) (P10242 whole entry, looked up): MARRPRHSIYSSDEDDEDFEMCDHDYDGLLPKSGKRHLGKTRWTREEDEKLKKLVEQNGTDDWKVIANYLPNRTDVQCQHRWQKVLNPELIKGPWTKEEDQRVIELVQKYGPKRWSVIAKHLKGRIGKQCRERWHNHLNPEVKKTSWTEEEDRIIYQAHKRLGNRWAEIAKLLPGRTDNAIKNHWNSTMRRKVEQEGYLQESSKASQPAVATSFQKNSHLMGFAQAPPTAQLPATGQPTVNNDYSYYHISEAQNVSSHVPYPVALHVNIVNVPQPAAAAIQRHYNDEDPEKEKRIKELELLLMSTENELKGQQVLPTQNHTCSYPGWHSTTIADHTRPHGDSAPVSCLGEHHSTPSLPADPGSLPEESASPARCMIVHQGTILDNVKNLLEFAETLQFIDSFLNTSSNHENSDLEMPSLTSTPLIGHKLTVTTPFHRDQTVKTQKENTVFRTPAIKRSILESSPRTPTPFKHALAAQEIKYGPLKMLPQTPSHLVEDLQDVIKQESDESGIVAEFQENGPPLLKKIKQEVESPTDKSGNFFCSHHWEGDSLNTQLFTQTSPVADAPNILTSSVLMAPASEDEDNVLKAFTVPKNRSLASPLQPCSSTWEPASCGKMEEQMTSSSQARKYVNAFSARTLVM
Chain of Hepatocyte nuclear factor 4-alpha (Homo sapiens) (P41235 whole entry, looked up): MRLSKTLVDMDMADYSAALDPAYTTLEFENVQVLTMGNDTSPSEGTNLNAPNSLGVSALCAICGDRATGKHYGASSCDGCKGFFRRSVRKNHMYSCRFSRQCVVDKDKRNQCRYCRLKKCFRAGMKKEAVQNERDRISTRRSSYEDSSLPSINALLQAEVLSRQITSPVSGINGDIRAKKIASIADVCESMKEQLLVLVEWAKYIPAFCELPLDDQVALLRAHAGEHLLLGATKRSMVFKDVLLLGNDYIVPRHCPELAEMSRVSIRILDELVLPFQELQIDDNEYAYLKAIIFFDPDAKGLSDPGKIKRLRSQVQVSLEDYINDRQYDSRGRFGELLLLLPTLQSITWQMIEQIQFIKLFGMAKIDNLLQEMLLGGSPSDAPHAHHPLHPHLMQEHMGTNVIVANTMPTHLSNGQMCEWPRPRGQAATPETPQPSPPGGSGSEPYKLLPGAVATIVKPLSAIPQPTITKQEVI
Chain of Nuclear receptor subfamily 1 group I member 3 (Homo sapiens) (Q14994 whole entry, looked up, the tested form may be a part): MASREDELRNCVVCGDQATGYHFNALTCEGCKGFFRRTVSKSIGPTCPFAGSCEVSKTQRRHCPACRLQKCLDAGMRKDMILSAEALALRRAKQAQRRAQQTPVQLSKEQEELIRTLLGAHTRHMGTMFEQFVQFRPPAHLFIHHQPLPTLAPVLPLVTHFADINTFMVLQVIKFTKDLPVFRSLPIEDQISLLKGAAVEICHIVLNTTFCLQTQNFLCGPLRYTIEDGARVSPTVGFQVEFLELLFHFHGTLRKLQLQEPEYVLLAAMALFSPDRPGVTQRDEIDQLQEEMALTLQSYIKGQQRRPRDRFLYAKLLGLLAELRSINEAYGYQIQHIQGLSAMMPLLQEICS
Chain of X-box-binding protein 1 (Homo sapiens) (P17861 whole entry, looked up): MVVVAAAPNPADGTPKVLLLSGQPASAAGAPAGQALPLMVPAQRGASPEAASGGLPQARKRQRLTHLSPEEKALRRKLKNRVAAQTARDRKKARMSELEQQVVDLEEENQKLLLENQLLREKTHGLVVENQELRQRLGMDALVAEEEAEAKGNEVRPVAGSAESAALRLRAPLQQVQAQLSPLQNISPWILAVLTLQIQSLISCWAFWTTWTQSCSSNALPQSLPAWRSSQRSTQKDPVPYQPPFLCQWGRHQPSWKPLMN
Chain of Oxysterols receptor LXR-alpha (Homo sapiens) (Q13133 whole entry, looked up, the tested form may be a part): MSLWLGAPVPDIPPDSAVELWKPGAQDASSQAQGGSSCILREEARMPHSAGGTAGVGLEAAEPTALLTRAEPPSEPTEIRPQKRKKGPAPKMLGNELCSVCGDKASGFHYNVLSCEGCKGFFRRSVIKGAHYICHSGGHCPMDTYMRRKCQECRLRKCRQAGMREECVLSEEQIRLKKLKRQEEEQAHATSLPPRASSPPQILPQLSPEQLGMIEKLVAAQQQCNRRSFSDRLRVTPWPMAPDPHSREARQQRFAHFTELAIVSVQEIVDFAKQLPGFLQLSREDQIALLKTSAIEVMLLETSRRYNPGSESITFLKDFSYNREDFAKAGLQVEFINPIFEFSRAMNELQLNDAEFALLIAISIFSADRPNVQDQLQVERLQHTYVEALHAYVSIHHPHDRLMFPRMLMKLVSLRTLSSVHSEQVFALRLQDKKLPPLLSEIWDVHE
Chain of Glucocorticoid receptor (Homo sapiens) (P04150 whole entry, looked up, the tested form may be a part): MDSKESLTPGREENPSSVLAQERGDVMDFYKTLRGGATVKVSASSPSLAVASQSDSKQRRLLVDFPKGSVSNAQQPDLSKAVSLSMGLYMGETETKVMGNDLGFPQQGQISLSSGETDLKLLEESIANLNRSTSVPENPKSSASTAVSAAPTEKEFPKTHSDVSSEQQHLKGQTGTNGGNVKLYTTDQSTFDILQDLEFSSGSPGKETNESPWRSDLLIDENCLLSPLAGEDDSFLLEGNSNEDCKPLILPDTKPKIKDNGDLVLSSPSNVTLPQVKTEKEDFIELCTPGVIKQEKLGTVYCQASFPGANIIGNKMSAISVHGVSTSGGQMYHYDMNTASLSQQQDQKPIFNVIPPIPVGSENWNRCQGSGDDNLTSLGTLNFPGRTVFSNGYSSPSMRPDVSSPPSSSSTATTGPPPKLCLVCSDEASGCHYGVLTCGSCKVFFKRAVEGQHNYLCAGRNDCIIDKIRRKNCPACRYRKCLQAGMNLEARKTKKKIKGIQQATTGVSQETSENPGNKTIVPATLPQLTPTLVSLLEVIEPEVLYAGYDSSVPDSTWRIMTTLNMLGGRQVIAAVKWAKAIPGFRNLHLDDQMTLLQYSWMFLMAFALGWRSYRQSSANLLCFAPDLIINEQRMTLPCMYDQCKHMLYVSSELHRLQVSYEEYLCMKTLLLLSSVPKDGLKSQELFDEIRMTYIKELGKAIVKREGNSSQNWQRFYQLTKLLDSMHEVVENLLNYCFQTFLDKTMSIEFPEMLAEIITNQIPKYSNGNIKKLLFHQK
Chain of Bile acid receptor (Homo sapiens) (Q96RI1 whole entry, looked up, the tested form may be a part): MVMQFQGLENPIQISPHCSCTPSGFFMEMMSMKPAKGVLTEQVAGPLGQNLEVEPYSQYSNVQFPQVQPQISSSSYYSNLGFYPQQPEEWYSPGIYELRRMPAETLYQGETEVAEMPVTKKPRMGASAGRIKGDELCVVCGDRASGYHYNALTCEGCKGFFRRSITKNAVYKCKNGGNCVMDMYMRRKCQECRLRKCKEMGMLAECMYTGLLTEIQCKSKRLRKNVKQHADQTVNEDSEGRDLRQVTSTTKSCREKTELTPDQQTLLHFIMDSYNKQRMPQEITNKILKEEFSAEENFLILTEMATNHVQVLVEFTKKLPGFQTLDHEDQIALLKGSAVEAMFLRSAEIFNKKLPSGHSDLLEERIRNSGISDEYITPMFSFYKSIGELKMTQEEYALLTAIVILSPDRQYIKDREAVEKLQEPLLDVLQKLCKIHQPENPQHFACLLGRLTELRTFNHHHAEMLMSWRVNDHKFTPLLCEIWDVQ
Chain of Estrogen receptor (Homo sapiens) (P03372 whole entry, looked up, the tested form may be a part): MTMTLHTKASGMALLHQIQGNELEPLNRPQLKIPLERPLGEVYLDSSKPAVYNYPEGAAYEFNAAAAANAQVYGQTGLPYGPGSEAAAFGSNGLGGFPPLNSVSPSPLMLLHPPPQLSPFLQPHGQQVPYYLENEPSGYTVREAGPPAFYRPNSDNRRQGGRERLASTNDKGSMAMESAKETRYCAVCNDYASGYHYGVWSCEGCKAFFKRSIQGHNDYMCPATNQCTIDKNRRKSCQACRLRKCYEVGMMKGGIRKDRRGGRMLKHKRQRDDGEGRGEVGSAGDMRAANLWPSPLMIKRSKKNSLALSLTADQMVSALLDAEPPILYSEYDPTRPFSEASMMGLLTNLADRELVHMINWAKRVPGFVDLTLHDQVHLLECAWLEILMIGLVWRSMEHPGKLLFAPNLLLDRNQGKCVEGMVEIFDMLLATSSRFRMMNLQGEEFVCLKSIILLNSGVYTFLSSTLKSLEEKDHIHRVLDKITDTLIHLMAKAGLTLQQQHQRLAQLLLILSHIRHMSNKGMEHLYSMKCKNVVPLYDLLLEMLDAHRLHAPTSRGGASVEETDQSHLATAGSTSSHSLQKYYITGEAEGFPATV
Chain of Nuclear receptor subfamily 4 group A member 2 (Homo sapiens) (P43354 whole entry, looked up): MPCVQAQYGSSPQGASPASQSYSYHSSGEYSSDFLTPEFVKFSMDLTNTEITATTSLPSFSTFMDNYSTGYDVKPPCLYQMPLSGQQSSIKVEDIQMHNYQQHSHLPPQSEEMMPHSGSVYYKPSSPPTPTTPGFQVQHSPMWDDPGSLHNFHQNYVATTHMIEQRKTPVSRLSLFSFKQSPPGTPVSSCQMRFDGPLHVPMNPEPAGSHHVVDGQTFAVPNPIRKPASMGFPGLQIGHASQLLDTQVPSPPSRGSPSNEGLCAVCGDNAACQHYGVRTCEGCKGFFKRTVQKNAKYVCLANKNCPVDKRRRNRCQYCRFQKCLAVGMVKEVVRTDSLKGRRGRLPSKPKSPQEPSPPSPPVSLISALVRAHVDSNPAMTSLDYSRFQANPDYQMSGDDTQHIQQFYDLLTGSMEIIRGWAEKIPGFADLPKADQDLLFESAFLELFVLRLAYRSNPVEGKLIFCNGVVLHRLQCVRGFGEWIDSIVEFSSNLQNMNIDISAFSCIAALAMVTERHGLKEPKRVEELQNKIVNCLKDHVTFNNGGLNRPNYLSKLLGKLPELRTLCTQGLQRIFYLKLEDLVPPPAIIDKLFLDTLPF

Consider `C=CCOCC(O)CO` (stereo unspecified), for which the result in [1], in test [2], in test [3], in [4], in [5] and in test [6] was inactive. In addition, the result in test [7] and in test [8] was inactive. Besides, in test [9], the AC50 – broadly, the concentration giving half of the maximal activity seen – was 152 µM (active).
On to `Nc1ccn([C@H]2CC[C@@H](CO)O2)c(=O)n1`, for which the result in [1], in test [2], in [3], in test [6], in [7] and in test [9] was inactive.
Take `CC(C)(O)C(=O)c1ccc(OCCO)cc1`: the result in [1], in test [2], in test [3], in [10], in test [4] and in test [11] was inactive. Also, the result in [6], in test [7], in test [8] and in [9] was inactive.
With `CC(C)Cc1ccccc1`, the call in test [1], in [2], in test [3], in [10], in [7] and in test [12] was inactive. The molecule was classed as inactive in test [9].
On to `C[N+](C)(C)CCO`, for which the call in test [1], in [2], in test [3], in test [13], in test [7] and in test [9] was inactive.
For `CC(C)=CCCC(C)=CC(=O)O`, the outcome in test [1], in [2], in test [3], in test [10], in test [4] and in test [6] was inactive. For the same molecule, the molecule was called inactive in [8] and in test [9].
`CC(=O)CCC(=O)O`: the outcome in test [1], in test [3], in test [14], in test [15], in test [13] and in [11] was inactive. For the same molecule, the molecule was classed as inactive in test [6], in test [12] and in test [9].
On to `CC(C)CCCC(C)(C)O`, for which the outcome in test [1], in test [3], in test [14], in [15], in test [13] and in test [4] was inactive. Also, the call in [6], in test [12] and in test [9] was inactive.
With `C[C@H](CCC(=O)O)[C@H]1CC[C@H]2[C@@H]3CC[C@@H]4C[C@H](O)CC[C@]4(C)[C@H]3CC[C@]12C`, the AC50 in test [1] was 35.1 µM (active); in test [3] it was 43 µM (active); in test [14], 17.7 µM (active); in test [16], 26.3 µM (active); in [17], 27.7 µM (active). The molecule was called inactive in test [15], in test [10], in test [11], in test [6], in test [8] and in test [12]. Also, the molecule was classed as inactive in test [9].
Take `O=Cc1ccccc1O`: the molecule was classed as inactive in test [1], in test [3], in test [14], in test [15], in test [10] and in test [13]. The outcome in [6], in test [7], in [12] and in [9] was inactive.
On to `OCCCO`, for which the molecule was classed as inactive in test [1], in [3], in [14], in [10], in test [4] and in test [11]. For the same molecule, the molecule was called inactive in test [7], in [8], in test [12] and in test [9].

Values taken from PubChem BioAssay (EPA / NIEHS).
